The full list was thinned out, with hits kept by preference.
RMI FANCM FP: disruptors of RMI1/RMI2 association with MM2 peptide – biochemical, fluorescence polarization, human, primary screen; FP signal (polarization) at 33 µM; RMI core complex with F-MM2 peptide; stronger effect = lower value; AID 1159607, 2016; 70,000 tested, 0.58% active; in the data active = FP signal below about 40
Active calls of the source: *; ! = a repeat was not active.

SMILES	RMI FANCM FP
C=C1[C@@H](O)[C@]23C[C@@H]1[C@@H](O)C[C@H]2[C@@]12C4[C@@H]3C[C@@H]1[C@@](C)(CC[C@@H]2O)CN4CC	55
CC12CCC(O)CC1CCC1C2CC(O)C2(C)C(C3=CC(=O)OC3)CCC12O (stereo not given)	59
C[n+]1noc(N=C([O-])C(F)(F)F)c1-c1ccccc1	60
NCCc1cc(O)c(O)cc1O	59
C[C@H](Cc1ccc2c(c1)OC(C(=O)O)(C(=O)O)O2)NC[C@H](O)c1cccc(Cl)c1	47
CCN(CC)C(=O)N[C@@H]1C[C@@H]2c3cccc4[nH]cc(c34)C[C@H]2N(C)C1	52
O=C1c2ccccc2C(=O)c2ccccc21	58
CC1=NCCc2c1[nH]c1cc(O)ccc21	64
O=C(Cc1cccs1)Nc1ccc(S(=O)(=O)N2CC3CC(C2)c2cccc(=O)n2C3)cc1 (stereo not given)	66
CCOC(=O)C1C2NC(=S)N(c3cccc(C)c3)C1(C)Oc1ccc(Cl)cc12 (stereo not given)	45
CC12CCC3C(CCC4CC(O)CCC43C)C1C/C(=C\c1cccs1)C2=O (stereo not given)	63
O=[N+]([O-])CC(c1ccc(Cl)cc1)c1c(-c2ccccc2)[nH]c2ccccc12 (stereo not given)	58
OC(c1ccccc1OCc1ccccc1)[C@H]1[C@H](c2ccc(Cl)cc2)N1C1CCCCC1 (stereo not given in full)	56
COc1ccc2c3c([nH]c2c1)C(C)=NCC3	35*!
NNc1ccccn1	70
CC(Cc1ccc(O)cc1)NCC(O)c1cc(O)cc(O)c1 (stereo not given)	-13*!
CC[C@@]1(O)C[C@H](O)c2c(cc3c(c2O)C(=O)c2c(O)ccc(O)c2C3=O)[C@H]1C(=O)OC	26*
C[C@]12CC[C@H](O)CC1=CC[C@@H]1[C@@H]2CC[C@@]2(C)[C@H]1CC[C@]2(C)O	55
CC(=O)c1c(O)c(C)c(O)c2c1oc1c(C(C)=O)c(O)c(C)c(O)c12	52
O=C1C=CC(=O)c2c(O)cccc21	-18*
COc1ccc2c(c1)[nH]c1c(C)nccc12	67
N#C/C(=C\c1cnc[nH]1)S(=O)(=O)c1ccc(Cl)cc1	54
COc1c(CC=C(C)C)c2c(c3oc(=O)c(-c4ccc(O)cc4)c(O)c13)C=CC(C)(C)O2	13*
O=C(/C=C/c1cccs1)C(=O)Nc1ccc(Br)cc1C(=O)c1ccccc1Cl	30*
CN1C(=O)C([N+](=O)[O-])C(=O)N(C)C1=O	45
O=C(/C=C/c1ccccc1)Nc1ccc(Br)cc1C(=O)c1ccccc1Cl	55
CC12CCC3C(CCC4C/C(=N\N)CCC43C)C1CCC2O (stereo not given)	63
CC(C)(C)c1csc(CN2CCN(C(=O)COc3ccccc3)CC2)n1	61
CC(=O)O[C@H]1C[C@H](O[C@H]2[C@@H](O)C[C@H](O[C@H]3[C@@H](O)C[C@H](O[C@H]4CC[C@@]5(C)[C@H](CC[C@]6(C)[C@]5(C)C[C@@H](O)[C@]5(C)[C@@H](C7=CC(=O)OC7)CC[C@@]56O)C4)O[C@@H]3C)O[C@@H]2C)O[C@H](C)[C@H]1O[C@@H]1O[C@H](CO)[C@@H](O)[C@H](O)[C@H]1O	61
CC[C@@]1(O)C[C@H](O[C@H]2C[C@H](N(C)C)[C@H](O)[C@H](C)O2)c2c(cc3c(c2O)C(=O)c2c(O)ccc(O)c2C3=O)[C@H]1C(=O)OC	55
